Source: PubChem (several laboratories)
Anthrax LF inh2: Bacillus anthracis LF protease inhibitors, primary screen, biochemical, multiplex microsphere, MLPCN library; Lethal factor (Bacillus anthracis), P15917; multiplex microsphere protease cleavage assay; inhibition, % at 10 µM; 360,000 compounds, 0.12% hits; AID 588501, 2011; note: plate controls were buffer without enzyme for full effect and enzyme alone for no effect
Bead autofluor: compound fluorescence in toxin protease inhibitor counterscreen. compound autofluorescence counterscreen, microsphere flow cytometry; active compounds read high. 360,000 compounds, 3.1% hits. fluorescence intensity (no concentration beside the values). AID 624483; in the data active = fluorescence intensity above about 16000; inconclusive = no clear call, values can overlap the other calls
MazEF act: activators of E. coli MazEF toxin-antitoxin RNase, primary screen, biochemical, fluorescence, uHTS. 350,000 compounds, 0.32% hits. activation, % at 20 µM. FAM/BHQ RNA-DNA oligo cleavage fluorescence, 5 h; in the data active = activation above about 50%
Vc quorum ag: inducers of Vibrio cholerae quorum light production without autoinducers, primary screen, BH1578 luxS cqsA deficient, single point; V. cholerae BH1578 lux reporter, luminescence, 6 h; activation, % at 18.7 µM; 350,000 compounds, 0.16% hits; AID 588436, 2011; in the data active = activation mostly above about 9.7%, no sharp cut-off; inconclusive = no clear call, values can overlap the other calls; inactive = mostly below about 3.7%
BoNT F protease: BoNT/F light chain protease inhibitors, primary screen, biochemical, flow cytometry, MLPCN library | Botulinum neurotoxin type F light chain protease (Clostridium botulinum) | Multiplex microsphere protease cleavage assay | inhibition, % at 10 µM | 360,000 compounds, 0.22% hits | AID 588497, 2011; in the data active = inhibition above about 35%, passing the limit was not always enough; inconclusive = no clear call, values can overlap the other calls; note: plate controls were buffer without enzyme for full effect and enzyme alone for no effect
BoNT-A LC inh2: BoNT/A light chain protease inhibitors, primary screen, biochemical, flow cytometry, MLPCN library | Botulinum neurotoxin type A light chain protease (Clostridium botulinum A str. ATCC 3502) | multiplex microsphere protease substrate cleavage | inhibition, % at 10 µM | 360,000 compounds, 0.17% hits | AID 588499, 2011; note: plate controls were buffer without enzyme for full effect and enzyme alone for no effect
* hit, by the source's call. Hits are enriched below; roughly 3.9% of the tested compounds scored in any of these assays. Cut-off read from the data, not from the text of the source, unless noted: active = inhibition above about 30%; inconclusive = no clear call, values can overlap the other calls; inactive = below that.

How did COc1ccc(OC(F)(F)F)cc1CC1(C)C(=O)Nc2ccc(S(=O)(=O)NC3CCCCC3)cc21 (stereo not given) do in these assays?
Anthrax LF inh2: 0; Bead autofluor: 2920; Vc quorum ag: 0; BoNT F protease: 4; BoNT-A LC inh2: 0

How did CCOc1ccc(-c2nnn(CCC(=O)O)n2)cc1OC do in these assays?
Anthrax LF inh2: -2; Bead autofluor: 21762*; MazEF act: 1; Vc quorum ag: -12; BoNT F protease: 1; BoNT-A LC inh2: 1

Results for Cc1cc(C)c(C#N)c(Sc2nc(C)c([N+](=O)[O-])c(C)c2C#N)n1 ?
Anthrax LF inh2: -8; Bead autofluor: 4777; BoNT F protease: -17; BoNT-A LC inh2: -1

How did O=C(Nc1ccc2c(c1)OCO2)c1cc(C2CCCCN2S(=O)(=O)Cc2ccccc2)on1 (stereo not given) do in these assays?
Anthrax LF inh2: 3; Bead autofluor: 3500; Vc quorum ag: 0; BoNT F protease: 1; BoNT-A LC inh2: 1

What do the screens show for `CCc1cc2cc3c(cc2nc1SCC(=O)Nc1nnc(C)s1)OCCO3`?
Anthrax LF inh2: -3; Bead autofluor: 6296; MazEF act: -15; Vc quorum ag: -2; BoNT F protease: -5; BoNT-A LC inh2: 0

What do the screens show for `COC(=O)N/N=C/c1ccc(-c2cc(Cl)ccc2Cl)o1`?
Anthrax LF inh2: -2; Bead autofluor: 1976; MazEF act: 5; Vc quorum ag: 0; BoNT F protease: -9; BoNT-A LC inh2: 0

How did CC(C)(C)NC1=CC(=O)OC12CCCCC2 do in these assays?
Anthrax LF inh2: -2; Bead autofluor: 23197*; MazEF act: 0; Vc quorum ag: -6; BoNT F protease: 0; BoNT-A LC inh2: 1

Results for Cn1cc(C(=O)N2CCC3(CC2)OCCO3)c2c3ccccc3n(C)c2c1=O ?
Anthrax LF inh2: -4; Bead autofluor: 23087*; MazEF act: -3; Vc quorum ag: -2; BoNT F protease: -1; BoNT-A LC inh2: -1

What do the screens show for `Cc1nc(Nc2ccc(Cl)cc2)c(C#N)c(=O)[nH]1`?
Anthrax LF inh2: -14; Bead autofluor: 3360; MazEF act: 4; Vc quorum ag: 0; BoNT F protease: inconclusive; BoNT-A LC inh2: -3

What do the screens show for `Cc1ccc2oc(NC3=NC4(CCCC4)C4=C(CCCC4=O)N3)nc2c1`?
Anthrax LF inh2: 5; Bead autofluor: 3914; Vc quorum ag: -3; BoNT F protease: 0; BoNT-A LC inh2: 0

How did CCOC(=O)c1c[nH]c2c(C)cc(C)cc2c1=O do in these assays?
Anthrax LF inh2: -1; Bead autofluor: 20267*; MazEF act: 2; Vc quorum ag: -2; BoNT F protease: -2; BoNT-A LC inh2: inconclusive

How did O=C(/C=C/c1cccc([N+](=O)[O-])c1)n1cnc2ccccc21 do in these assays?
Anthrax LF inh2: -6; Bead autofluor: 5882; MazEF act: -6; Vc quorum ag: inactive; BoNT F protease: -10; BoNT-A LC inh2: -1

How did Cc1ccc(S(=O)(=O)CNC(=S)c2cccc(C)c2)cc1 do in these assays?
Anthrax LF inh2: -2; Bead autofluor: 10274; MazEF act: 3; Vc quorum ag: 0; BoNT F protease: -7; BoNT-A LC inh2: -1

Results for O=C(Nc1ccc2c(c1)OCO2)C1CCCN(c2nc3ccccc3s2)C1 (stereo not given) ?
Anthrax LF inh2: -3; Bead autofluor: 18282*; MazEF act: 5; Vc quorum ag: -3; BoNT F protease: 14; BoNT-A LC inh2: 13

What do the screens show for `O=S(=O)(Cc1ccccc1)N1CCN(Cc2ccc(Br)cc2)CC1`?
Anthrax LF inh2: 0; Bead autofluor: 5206; MazEF act: -6; Vc quorum ag: inactive; BoNT F protease: -7; BoNT-A LC inh2: 0

What do the screens show for `CCOc1cc(CNCCc2ccc(S(N)(=O)=O)cc2)ccc1OCc1ccccc1`?
Anthrax LF inh2: -2; Bead autofluor: 22507*; MazEF act: 10; Vc quorum ag: 0; BoNT F protease: -18; BoNT-A LC inh2: -5

How did CCOC(=O)c1nnn(-c2nonc2N)c1CSc1ccccc1 do in these assays?
Anthrax LF inh2: -1; Bead autofluor: 22923*; MazEF act: 6; Vc quorum ag: inactive; BoNT F protease: 4; BoNT-A LC inh2: 1

Results for C(=C\c1ccccc1)/CSc1nnc(-c2ccncc2)n1Cc1ccco1 ?
Anthrax LF inh2: -1; Bead autofluor: 2992; MazEF act: -20; Vc quorum ag: 0; BoNT F protease: -3; BoNT-A LC inh2: 0

How did O=c1cnnc(SCCc2ccccc2)[nH]1 do in these assays?
Anthrax LF inh2: -1; Bead autofluor: 23384*; MazEF act: 4; Vc quorum ag: 6; BoNT F protease: 3; BoNT-A LC inh2: 1

Results for COc1ccccc1NC(=O)Cn1cnc2c(nc3n2CCCCC3)c1=O ?
Anthrax LF inh2: -3; Bead autofluor: 6454; MazEF act: 4; Vc quorum ag: 0; BoNT F protease: -4; BoNT-A LC inh2: -1

What do the screens show for `COc1ccc(C(C)(O)c2nc(-c3ccncc3)cs2)cc1` (stereo not given)?
Anthrax LF inh2: -9; Bead autofluor: 3089; Vc quorum ag: 0; BoNT F protease: -6; BoNT-A LC inh2: 0

What do the screens show for `Cc1cc(C(=O)N2CCN(c3cccc(Cl)c3)CC2)c(C)o1`?
Anthrax LF inh2: -4; Bead autofluor: 4003; MazEF act: -5; Vc quorum ag: 5; BoNT F protease: inconclusive; BoNT-A LC inh2: 1

How did Cc1cc(C)cc(Nc2ncnc3nc[nH]c23)c1 do in these assays?
Anthrax LF inh2: -4; Bead autofluor: 2863; MazEF act: 8; Vc quorum ag: 0; BoNT F protease: 12; BoNT-A LC inh2: 1

How did CCOC(=O)COc1ccc(S(=O)(=O)Nc2ccc3c(c2)OCO3)cc1 do in these assays?
Anthrax LF inh2: -5; Bead autofluor: 11349; MazEF act: -12; Vc quorum ag: -6; BoNT F protease: -11; BoNT-A LC inh2: -1

What do the screens show for `CN(CCc1ccccn1)Cc1ccc(Cl)cc1Cl`?
Anthrax LF inh2: 0; Bead autofluor: 24561*; MazEF act: 6; Vc quorum ag: inactive; BoNT F protease: -3; BoNT-A LC inh2: -4

What do the screens show for `Cc1ccc(C(=O)CN(C(=O)c2ccc(Cl)cc2)N2C(=O)CCC2=O)cc1`?
Anthrax LF inh2: -1; Bead autofluor: 3399; MazEF act: -14; Vc quorum ag: -1; BoNT F protease: -4; BoNT-A LC inh2: 0
